# Laboratory results published in the supplement of paper PMC8728848.
# About 410 targets per protein were measured; listed, in parts, are those with the strongest signals and a random draw of the rest.
# How the values were obtained:
# Experiment in all cases: glycan array binding signal (z-score within array); higher = stronger binding
# Conditions in all cases: glycan notation: IUPAC condensed, linker removed
# [1] = target: Gal(b1-4)GlcNAc(b1-3)Gal(b1-4)GlcNAc(b1-3)Gal(b1-4)GlcNAc(b1-2)[Gal(b1-4)GlcNAc(b1-3)Gal(b1-4)GlcNAc(b1-3)Gal(b1-4)GlcNAc(b1-6)]Man(a1-6)[Gal(b1-4)GlcNAc(b1-3)Gal(b1-4)GlcNAc(b1-3)Gal(b1-4)GlcNAc(b1-2)Man(a1-3)]Man(b1-4)GlcNAc(b1-4)[Fuc(a1-6)]GlcNAc
# How it was run: (§1)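 The binding signal is a Z-score computed within each array and averaged over linkers. Arrays of the same protein sequence at different concentrations or buffers were also averaged together. Data originate from 3228 arrays in the Consortium for Functional Glycomics database, kept only where the protein sequence was available.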
# [2] = target: Gal(b1-4)GlcNAc(b1-3)Gal(b1-4)GlcNAc(b1-3)Gal(b1-4)GlcNAc(b1-3)Gal(b1-4)GlcNAc(b1-2)[Gal(b1-4)GlcNAc(b1-3)Gal(b1-4)GlcNAc(b1-3)Gal(b1-4)GlcNAc(b1-3)Gal(b1-4)GlcNAc(b1-6)]Man(a1-6)[Gal(b1-4)GlcNAc(b1-3)Gal(b1-4)GlcNAc(b1-3)Gal(b1-4)GlcNAc(b1-3)Gal(b1-4)GlcNAc(b1-2)Man(a1-3)]Man(b1-4)GlcNAc(b1-4)[Fuc(a1-6)]GlcNAc
# How it was run: as §1
# [3] = target: Gal(b1-4)GlcNAc(b1-3)Gal(b1-4)GlcNAc(b1-3)Gal(b1-4)GlcNAc(b1-3)Gal(b1-4)GlcNAc(b1-3)Gal(b1-4)GlcNAc(b1-3)Gal(b1-4)GlcNAc(b1-2)Man(a1-3)[Gal(b1-4)GlcNAc(b1-3)Gal(b1-4)GlcNAc(b1-3)Gal(b1-4)GlcNAc(b1-3)Gal(b1-4)GlcNAc(b1-3)Gal(b1-4)GlcNAc(b1-3)Gal(b1-4)GlcNAc(b1-2)Man(a1-6)]Man(b1-4)GlcNAc(b1-4)GlcNAc
# How it was run: as §1
# [4] = target: Gal(b1-4)GlcNAc(b1-3)Gal(b1-4)[Fuc(a1-3)]GlcNAc(b1-3)Gal(b1-4)[Fuc(a1-3)]GlcNAc
# How it was run: as §1
# Gal(b1-6)Gal = target: Gal(b1-6)Gal
# How it was run: as §1
# Gal3S(b1-4)Glc = target: Gal3S(b1-4)Glc
# How it was run: as §1
# GalNAc(b1-3)Gal = target: GalNAc(b1-3)Gal
# How it was run: as §1
# [5] = target: GalNAc(b1-3)Gal(a1-4)Gal(b1-4)GlcNAc(b1-3)Gal(b1-4)Glc
# How it was run: as §1
# [6] = target: GalNAc(b1-4)GlcNAc(b1-2)Man(a1-3)[GalNAc(b1-4)GlcNAc(b1-2)Man(a1-6)]Man(b1-4)GlcNAc(b1-4)GlcNAc
# How it was run: as §1
# GalNAc(b1-6)GalNAc = target: GalNAc(b1-6)GalNAc
# How it was run: as §1
# GalNAc3S(b1-4)GlcNAc3S = target: GalNAc3S(b1-4)GlcNAc3S
# How it was run: as §1
# [7] = target: GlcNAc(a1-4)Gal(b1-4)GlcNAc(b1-3)Gal(b1-4)[Fuc(a1-3)]GlcNAc(b1-3)Gal(b1-4)[Fuc(a1-3)]GlcNAc
# How it was run: as §1
# [8] = target: GlcNAc(b1-2)[GlcNAc(b1-4)]Man(a1-3)[GlcNAc(b1-4)][GlcNAc(b1-2)[GlcNAc(b1-6)]Man(a1-6)]Man(b1-4)GlcNAc(b1-4)[Fuc(a1-6)]GlcNAc
# How it was run: as §1
# [9] = target: GlcNAc(b1-3)Gal(b1-4)GlcNAc(b1-3)Gal(b1-4)GlcNAc(b1-2)Man(a1-3)[GlcNAc(b1-3)Gal(b1-4)GlcNAc(b1-3)Gal(b1-4)GlcNAc(b1-2)Man(a1-6)]Man(b1-4)GlcNAc(b1-4)GlcNAc
# How it was run: as §1
# [10] = target: GlcNAc(b1-3)Gal(b1-4)GlcNAc(b1-3)[GlcNAc(b1-3)Gal(b1-4)GlcNAc(b1-3)]GalNAc
# How it was run: as §1
# [11] = target: Man(a1-2)Man(a1-3)[Man(a1-6)]Man(a1-6)[Man(a1-2)Man(a1-3)]Man(b1-4)GlcNAc(b1-4)GlcNAc
# How it was run: as §1
# Man(b1-4)GlcNAc = target: Man(b1-4)GlcNAc
# How it was run: as §1
# Neu5Ac(a2-3)Gal = target: Neu5Ac(a2-3)Gal
# How it was run: as §1
# [12] = target: Neu5Ac(a2-3)Gal(b1-3)GalNAc(b1-4)Gal(b1-4)Glc
# How it was run: as §1
# [13] = target: Neu5Ac(a2-3)Gal(b1-4)GlcNAc(b1-2)Man(a1-3)[Neu5Ac(a2-3)Gal(b1-4)GlcNAc(b1-2)Man(a1-6)]Man(b1-4)GlcNAc(b1-4)[Fuc(a1-6)]GlcNAc
# How it was run: as §1
# [14] = target: Neu5Ac(a2-6)Gal(b1-3)GlcNAc(b1-3)[Gal(b1-4)GlcNAc(b1-6)]Gal(b1-4)Glc
# How it was run: as §1
# [15] = target: Neu5Ac(a2-6)Gal(b1-4)GlcNAc(b1-2)Man(a1-3)[Gal(b1-4)GlcNAc(b1-2)Man(a1-6)]Man(b1-4)GlcNAc(b1-4)GlcNAc
# How it was run: as §1
# [16] = target: Neu5Ac(a2-6)Gal(b1-4)GlcNAc6S
# How it was run: as §1
# [17] = target: Neu5Gc(a2-3)Gal(b1-4)[Fuc(a1-3)]GlcNAc
# How it was run: as §1
binder,measurement,setting,value
B1567 (Bifidobacterium sp) (protein) MKFTTAKKAVALTGAVAMLVSVAACGSDSGKSSQPAQDSDVKEITVWAWEPSLTQVAKDFEKETGIKVDLKNVGTNTKEYTQLDNAIEAGSGAPDVAQVEYYAVPQYAIKGNLLDITDKTSGYKDFYTPGPWASVQFAGKVYGLPMDSGPMAFFYNKEVFDKAGVDAEQIKTWDQYYDAAKKIHALGDNYYITSDTGDAGFFDSMTWLAGAKPFQTSSDGSEVTVNLTEDKGVKTFTDFWQKLLDEGLLDTKTAGWSEDWFKGMVDGTIASLFTGAWMPANLANSAADGAGKWRVTQMPTADGSTTNSENGGSSLAVLASTKKADAAYQFIEYANHGAGVATRVAGGAFPADKASLEKDSFKNATTVKNADGQDVDYFGGQKYNEVLAQAAENVSSGYQFLPFEVKARTIFGDYFGKSYTGDQKLSDGVAAWQKALQDYGKDQGFTVK,glycan array binding signal (z-score),[1],0.271
same,glycan array binding signal (z-score),[2],0.348
same,glycan array binding signal (z-score),[3],1.66
same,glycan array binding signal (z-score),[4],1.8
same,glycan array binding signal (z-score),Gal(b1-6)Gal,11
same,glycan array binding signal (z-score),Gal3S(b1-4)Glc,-0.135
same,glycan array binding signal (z-score),GalNAc(b1-3)Gal,-0.116
same,glycan array binding signal (z-score),[5],-0.139
same,glycan array binding signal (z-score),[6],0.398
same,glycan array binding signal (z-score),GalNAc(b1-6)GalNAc,-0.095
same,glycan array binding signal (z-score),GalNAc3S(b1-4)GlcNAc3S,-0.058
same,glycan array binding signal (z-score),[7],0.042
same,glycan array binding signal (z-score),[8],-0.12
same,glycan array binding signal (z-score),[9],0.008
same,glycan array binding signal (z-score),[10],-0.052
same,glycan array binding signal (z-score),[11],0.007
same,glycan array binding signal (z-score),Man(b1-4)GlcNAc,-0.154
same,glycan array binding signal (z-score),Neu5Ac(a2-3)Gal,-0.108
same,glycan array binding signal (z-score),[12],-0.112
same,glycan array binding signal (z-score),[13],-0.063
same,glycan array binding signal (z-score),[14],-0.118
same,glycan array binding signal (z-score),[15],-0.128
same,glycan array binding signal (z-score),[16],-0.094
same,glycan array binding signal (z-score),[17],-0.036
